From the supplement of paper PMC10338343
± gives the standard deviation.

tested on: MILI (PIWIL2) piRISC loaded with piRNA #1 (26 nt); assay: pre-steady-state target cleavage rate (min^-1); guide: piRNA #1 5'p-UGAGGUAGUAGGUUGUAUAGUAUCCA; MIWI and MILI are mouse PIWI proteins and EfPiwi is from a freshwater sponge; tags in brackets are library labels; higher = faster piRNA-guided slicing of the target; conditions: auxiliary factor: 500 nM mouse GTSF1
Outline: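 Sequencing of uncleaved targets, normalised to depth and to weakly complementary targets, was the readout of this Cleave-'n-Seq assay. A transcribed, DNA-blocked target RNA library (0.1 nM) was mixed with 1 nM active affinity-purified piRISC carrying one synthetic guide, with or without 500 nM GTSF1 partner protein, in HEPES–potassium acetate buffer at 33 °C for 0–8 or 0–960 min. Three trials were pooled, k3 was capped at 0.0001 min^-1, and a burst-and-steady-state fit gave the pre-steady-state cleavage rate.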

| Sequence | pre-steady-state target cleavage rate |
| --- | --- |
| GGAGACCUAUGUUUACAAGCUACUACCUCA | 0.0793 ± 0.017 |
| GGAGACCUAUCUAUAGAACCUACUACCUCA | 0.0821 ± 0.013 |
| GGAGACCUAUGUAUACAACAUACUACCUCA | 0.0179 ± 0.0028 |
| GGAGACCUAUGAUUACAAGCUACUACCUGA | 0.0183 ± 0.0056 |
| GGAGAGGAUAGAUUACAACCUACUACCUCA | 0.0529 ± 0.0086 |
| GGAGACGAUACUAUAGUUCCUACUACCUCA | 0.161 ± 0.012 |
| GGAGUGGAUAGUAUACAACCUACUACGUCA | 0.0386 ± 0.0083 |
| GGAGACCUAUGAUAUGAACCUACUAUCUCA | < 0.0001 |
| GGAGACCUAACUAUACAACCUACUAUCCUCA | 0.177 ± 0.047 |
| GGAGACCUAUCUAUACAACCUACUACGCUCA | 0.229 ± 0.023 |
| GGAGACCUUACUAUACAACCAACUACGUCA | 0.00333 ± 0.0023 |
| GGAGACCUAACUAUACAAGGUACUACCUCA | 0.0664 ± 0.012 |
| GGAGACCUUACUAUACAACCUUCUUCCUCA | 0.00391 ± 0.0031 |
| GGAGACCAUACUAUUCAACCUACUACCACA | 0.189 ± 0.023 |
| GGAGACCUAUGUAUACAACCUCACUACCUCA | 0.00401 ± 0.0027 |
| GGAGACCUUACUAUACAACCAACUUCCUCA | 0.00396 ± 0.0024 |
| GGAGACCUAUCUAUACAACCUACUUCGUCA | 0.0271 ± 0.0057 |
| GGAGACCUAUCUAUACAACCUACUACCUGCA | 0.103 ± 0.014 |
| GGAGACCAUACAAUACAACCUACUACGUCA | 0.0912 ± 0.014 |
| GGAGACCUAUCUAUACGACCUACUACCUCA | 0.0198 ± 0.0044 |

| Sequence | pre-steady-state target cleavage rate |
| --- | --- |
| GGAGACGAUACAAUACAACGUACUACCUCA | 0.0185 ± 0.0029 |
| GGAGACCUAUGUAUACAACCUACUACCUA | 0.044 ± 0.0064 |
| GGAGACCUAACUAUUCUACCUACUACCUCA | 0.104 ± 0.021 |
| GGAGACCUUACUAUAGAACCUACUUCCUCA | 0.00446 ± 0.0033 |
| GGAGACCUAUGUAUGCAACCUACUACCUCA | 0.0637 ± 0.0095 |
| GGAGACCUUACUAUACAACCUACAACCACA | 0.0494 ± 0.013 |
| GGAGACCUAUGUAUUCAACCUACUACCUGA | 0.0167 ± 0.0046 |
| GGAGACCUAUCUAUACAACCUUCUACGUCA | 0.00428 ± 0.003 |
| GGAGACCUAUGAUAACAAGCUAGUACCUCA | 0.00508 ± 0.0032 |
| GGAGACCUAACUAAACAAGCUACUACCUCA | 0.15 ± 0.02 |
| GGAGACCUAUGAUAUGUUCCUACUUCCUCA | < 0.0001 |
| GGAGACCAUACUAUUCAACCAACUACCUCA | 0.00316 ± 0.0029 |
| GGAGACCUAUGUAUUCAACCUACAACCUCA | 0.0352 ± 0.0064 |
| GGAGACCUAUGAAUACAACCUACUACACUCA | 0.00526 ± 0.0026 |
| GGAGACCUUACUAUACAACCUACUAGGAGA [g6:g22:cont:t1A] | 0.00747 ± 0.0032 |
| GGAGACCUAUGAUAUCAUCCUACAACCUCA | 0.00348 ± 0.003 |
| GGAGAGGAUACUUUAGAACCUACUACCUCA | 0.153 ± 0.0078 |
| GGAGACCUUACUAUACAACCUACAUGGAGA [g8:g22:cont:t1A] | 0.00299 ± 0.0029 |
| GGAGACCUAUGAUUACAAGGUACUACCUCA | 0.0041 ± 0.0031 |
| GGAGACCUAUCUAUACAACCUACCUACCUCA | 0.0519 ± 0.0097 |
